This is a sample that favours compounds with a hit; in the whole collection about 3.1% have one here.
SSB-PriA inh: K. pneumoniae PriA-SSBct interaction inhibition | inhibition, % at 33 µM | AlphaScreen SSBct-PriA binding, biotinylated peptide | 430,000 tested, 0.6% active; in the data active = inhibition mostly above about 37%, no sharp cut-off; inactive = mostly below about 20%;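 also: plate controls were negative control peptide for no effect and reference peptide for full effect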
Autofluor counter: counter-screen for toxin protease inhibitors: compound fluorescence; AID 624483; compound autofluorescence counterscreen, microsphere flow cytometry; active compounds read high; 360,000 tested, 3.1% active; fluorescence intensity (concentration not given with the values); in the data active = fluorescence intensity above about 16000; inconclusive = no clear call, values can overlap the other calls
Anthrax LF inh2: anthrax lethal factor protease inhibition; P15917; multiplex microsphere protease cleavage assay, LF; inhibition, % at 10 µM; 360,000 tested, 0.12% active; AID 588501; also: plate controls were buffer without enzyme for full effect and enzyme alone for no effect
Target sequence (P15917 whole entry, looked up): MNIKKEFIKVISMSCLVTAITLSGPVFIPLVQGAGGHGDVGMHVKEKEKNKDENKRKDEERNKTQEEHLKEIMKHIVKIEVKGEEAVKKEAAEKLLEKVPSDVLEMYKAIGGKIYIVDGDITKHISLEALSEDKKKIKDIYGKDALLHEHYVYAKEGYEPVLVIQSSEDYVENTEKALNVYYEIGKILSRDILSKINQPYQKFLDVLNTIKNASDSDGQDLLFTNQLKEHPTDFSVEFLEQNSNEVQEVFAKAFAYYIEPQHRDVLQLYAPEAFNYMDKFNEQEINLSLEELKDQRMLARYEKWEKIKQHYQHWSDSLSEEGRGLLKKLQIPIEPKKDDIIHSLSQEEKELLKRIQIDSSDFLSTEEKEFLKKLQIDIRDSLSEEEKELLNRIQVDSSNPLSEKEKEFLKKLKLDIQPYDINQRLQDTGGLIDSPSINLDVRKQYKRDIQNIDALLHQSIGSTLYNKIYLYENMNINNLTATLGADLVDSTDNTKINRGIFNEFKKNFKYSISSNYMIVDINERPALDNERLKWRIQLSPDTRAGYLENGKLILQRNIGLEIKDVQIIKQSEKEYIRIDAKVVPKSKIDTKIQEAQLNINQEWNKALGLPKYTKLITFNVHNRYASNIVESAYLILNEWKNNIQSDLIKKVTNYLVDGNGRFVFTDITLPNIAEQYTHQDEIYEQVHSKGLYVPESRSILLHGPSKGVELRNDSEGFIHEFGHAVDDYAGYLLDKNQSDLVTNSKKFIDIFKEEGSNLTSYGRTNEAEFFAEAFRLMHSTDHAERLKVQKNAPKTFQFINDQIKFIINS
BoNT-F LC inh: blocks Botulinum neurotoxin F light chain protease; Multiplex microsphere protease cleavage assay, flow cytometry; inhibition, % at 10 µM; 360,000 tested, 0.22% active; AID 588497; in the data active = inhibition above about 35%, passing the limit was not always enough; inconclusive = no clear call, values can overlap the other calls; also: plate controls were buffer without enzyme for full effect and enzyme alone for no effect
BoNT-A LC inh2: inhibitors of Botulinum neurotoxin A light chain protease; 360,000 tested, 0.17% active; inhibition, % at 10 µM; multiplex microsphere protease substrate cleavage, flow cytometry; also: plate controls were buffer without enzyme for full effect and enzyme alone for no effect
The depositor's hits bear a star; ? = inconclusive; . = not tested or not shown; ! = not confirmed by another sample. Rule as the data show it, unless noted: active = inhibition above about 30%; inconclusive = no clear call, values can overlap the other calls; inactive = below that.

SMILES | SSB-PriA inh | Autofluor counter | Anthrax LF inh2 | BoNT-F LC inh | BoNT-A LC inh2
CCCCn1nnc(NC(=O)COc2ccc(Cl)c(C)c2)n1 | 6.6 | 17759* | -5.8 | -6.3 | -5.9
COc1ccc(NC(=O)N2c3ccccc3CC2C)cc1OC (stereo not given) | -5.0 | 9172 | -10.0 | -0.7 | 1.0
COC(CNC(=O)C1CC(=O)N(CCc2ccccc2)C1)OC (stereo not given) | -1.3 | 20271* | 0.6 | -1.8 | -1.6
C=CCN(CC=C)S(=O)(=O)c1ccc(C(=O)Nc2nc(-c3cc(C)ccc3C)cs2)cc1 | -6.0 | . | . | . | .
O=C(Nc1nnc(-c2ccc3c(c2)OCCO3)o1)c1cccc(NS(=O)(=O)c2ccc(F)cc2)c1 | 32.0* | . | . | . | .
C=CCn1c(SCC(=O)NC(Cc2ccccc2)C(=O)O)nc2sc3c(c2c1=O)CCC3 (stereo not given) | 3.0 | . | . | . | .
C=CCn1c(SCCC(=O)Nc2ccc3c(c2)OCO3)nc2sc3c(c2c1=O)CCCC3 | -4.0 | . | . | . | .
COc1ccc(OC)c(N=c2oc3c(OC)cccc3cc2C(=O)NCc2ccco2)c1 | 9.3 | 16799* | -4.2 | -6.1 | -0.5
O=C(C1CCCN(c2ncccn2)C1)N1CCc2ccccc21 (stereo not given) | -8.1 | 17813* | -4.4 | -7.6 | -5.0
O=C(NCc1ccc(F)cc1)NCC1CCN(c2cnccn2)CC1 | -1.0 | . | . | . | .
CC(C)c1nn(CC(N)=O)c(=O)c2c1cnn2C(C)(C)C | -2.0 | . | . | . | .
CCOc1ccc(N/C=C/C(=O)c2ccc3ccccc3c2)c([N+](=O)[O-])c1 | . | 16459* | -1.5 | -0.1 | 0.2
O=C(COc1ccc(S(=O)(=O)N2CCCC2)cc1)Nc1ccc(F)cc1 | -6.0 | 3933 | -1.6 | 4.8 | 0.4
CC(=O)/C=C1/SC(CC(=O)O)C(=O)N1c1ccccc1 (stereo not given) | -6.1 | 17699* | -32.0 | 12.2 | 8.5
CS(=O)(=O)N1CCC(Oc2ccc(C(F)(F)F)cn2)CC1 | -4.0 | . | . | . | .
CN(C)c1cncc(O[C@H]2CCN(C(=O)c3c[nH]c4ccccc34)C2)n1 | 4.0 | . | . | . | .
CCn1cc(Cl)c(C(=O)N2CCN(c3cc(C(F)(F)F)ncn3)CC2)n1 | -8.0 | . | . | . | .
Cc1cccc(NC(=O)CCCSc2ccc(NC(=O)c3cccs3)nn2)n1 | 3.0 | . | . | . | .
Cc1nn2c(NCCCn3ccnc3)c3c(nc2c1-c1ccccc1)CCCC3 | 2.0 | . | . | . | .
CCOC(=O)c1cccc(NC(=O)Cn2cnc3c2c(=O)n(C)c(=O)n3C)c1 | -17.0 | 20236* | -0.2 | -2.7 | ?
O=C(CSc1ccc(F)cc1)NCCn1nc(-c2ccccn2)c2c1CCCC2 | 1.0 | . | . | . | .
Cc1ccc(N(C(=O)Cn2nnc(-c3ccc(F)cc3)n2)C(CC(C)C)C(=O)NCC2CCCO2)cc1 (stereo not given) | -4.9 | 23138* | 0.0 | -3.7 | -0.8
COc1ccc(NC(=O)N2CCN(c3cccc(C(F)(F)F)c3)CC2)cc1OC | 6.0 | 19995* | -4.3 | -4.1 | -1.3
COC(=O)c1ccc(-c2n[nH]c(=O)c3ccccc23)cc1 | -15.9 | 19671* | -0.7 | 2.5 | ?
O=C(N[C@H]1CCN(c2ccccn2)C1)c1cccc(Oc2ccc(F)cc2)c1 | 11.0 | . | . | . | .
SMILES | SSB-PriA inh | Autofluor counter | Anthrax LF inh2 | BoNT-F LC inh | BoNT-A LC inh2
CCn1c(SCC(=O)Nc2ccccc2C)nc2c(-c3ccccc3)csc2c1=O | -7.0 | . | . | . | .
O=C(Nc1c(F)cc(F)cc1Br)c1cc(-c2ccco2)on1 | -8.9 | 9903 | -5.3 | -0.1 | -0.5
O=C1c2ccccc2NC2(CCCCC2)N1c1ccc(O)cc1 | -14.9 | 6978 | 53.9* | 155.7* | 4.6
COc1ccccc1CCNC(=O)c1ccc(C)o1 | -7.9 | 21801* | -0.7 | -1.7 | ?
CN(C)CCCN(C(=O)c1ccc(S(=O)(=O)N(C)C)cc1)c1nc2cc3c(cc2s1)OCO3 | -0.1 | 2625 | -1.7 | -4.9 | 1.2
CN1c2ccccc2C(C)(C)C12C=Cc1cc(O)ccc1O2 (stereo not given) | 39.4* | 7800 | -7.8 | -18.5 | 0.0
COc1ccc(CCN(Cc2cc3cccc(C)c3[nH]c2=O)C(=O)NC2CCCCC2)cc1OC | -0.3 | 23128* | 1.3 | -0.8 | 0.5
Nc1ccc(Nc2ccccc2)c(Cl)c1 | 51.6* | 8785 | -6.6 | -36.4 | -0.9
Cc1ccccc1NC(=S)N/N=C/c1ccc(O)cc1O | . | 3734 | -3.5 | -2.6 | -0.9
CC(C)(C)c1ccc(OCCNC(=O)c2ncn[nH]2)cc1 | 56.6* | 3759 | -9.5 | ? | 0.2
Cc1ncc2c(c1OC(=O)c1ccccc1)COC(C)(C)OC2 | -12.2 | 23118* | -1.2 | -3.6 | ?
COC(=O)c1sccc1S(=O)(=O)NCCC(O)c1ccoc1 (stereo not given) | -18.0 | . | . | . | .
COc1cc(CN2CCC(C(=O)NC3CCCC3)CC2)cc(Br)c1O | -7.4 | 23761* | -2.6 | -4.7 | -1.1
Cc1ccc(C(=O)N2CCN(c3ccc(NC(=S)NC(=O)Cc4ccccc4)cc3)CC2)cc1 | 12.1 | 22933* | -3.0 | -3.5 | 1.0
CCOC(=O)C1=C(Cn2cnc3ccccc32)NC(=O)NC1c1ccc(OC)cc1 (stereo not given) | -18.8 | 16933* | 2.2 | -1.4 | -1.2
CCCCCC1CC(CC#CCN2CCOCC2)C(=O)O1 (stereo not given) | -9.5 | 21965* | -1.1 | 5.7 | 4.5
O=C(COc1ccc(Cl)cc1Cl)NCCn1nc(-c2cccnc2)ccc1=O | 3.0 | . | . | . | .
CC(C)Cn1nc(NC(=O)c2ccco2)c2cc3ccccc3nc21 | -14.4 | 5321 | 4.1 | -2.2 | 0.1
COc1ccc(CCNC(=O)C2CCN(S(=O)(=O)N3CCCCCC3)CC2)cc1OC | 0.4 | 22454* | -6.3 | 4.4 | 2.7
COc1cccc2cc(C(=O)Nc3nnc(Cc4ccc5c(c4)OCCO5)o3)oc12 | -11.0 | . | . | . | .
Cn1c(=O)c2ccc(-c3cccs3)nc2n1CC(=O)N1CCN(c2ccccc2)CC1 | -4.0 | . | . | . | .
CCCc1ccc(-c2cc(C(=O)NCCc3ccc(S(N)(=O)=O)cc3)c3ccccc3n2)cc1 | -1.7 | 22125* | -0.5 | 4.2 | 3.5
COc1ccc(C2(C(=O)Nc3nncs3)CCCC2)cc1 | -11.5 | 22722* | -1.8 | 0.6 | 1.0
O=C(NN=C/C=C/c1ccccc1)c1ccc(Br)cc1 | -0.9 | . | . | . | .
CCSc1nnc([C@@H](N)Cc2c[nH]c3ccccc23)o1 | -4.2 | 9078 | -10.5 | -15.6 | -0.9
SMILES | SSB-PriA inh | Autofluor counter | Anthrax LF inh2 | BoNT-F LC inh | BoNT-A LC inh2
Cc1ccc(S(=O)(=O)N(C)CC(O)CN2CCCC2)cc1 (stereo not given) | 5.0 | . | . | . | .
COc1cccc2cc(C(=O)NCC(O)(c3cccs3)C3CC3)oc12 (stereo not given) | -9.0 | . | . | . | .
CCc1ccc(Nc2n[n+](-c3ccccc3)c(-c3c(Cl)cccc3Cl)s2)cc1 | 65.6* | 2981 | -8.7 | -21.4 | -1.1
CCOC(=O)c1c(Nc2ccc(Cl)cc2)sc(C=C2C=Nc3ccccc32)c1O | -10.5 | . | . | . | .
COCCN1CCCc2ccc(NC(=O)c3cccc(Br)c3)cc21 | 56.0* | . | . | . | .
O=C(NCc1cccnc1)/C(=C/c1ccc(-c2cccc(C(F)(F)F)c2)o1)NC(=O)c1ccccc1 | -3.4 | 22544* | -2.1 | -9.0 | ?
COc1ccc2c(c1)C(=NN)c1cc(OC)ccc1-2 | 47.0* | 12791 | -6.1 | -19.3 | -1.9
CC(C)CNC(=O)c1cc2nc(C3CC3)cc(C(F)(F)F)n2n1 | -8.3 | 3223 | -2.3 | -24.8 | 1.0
Cc1ccc2c(c1)c1c(n2C)C(C(N)=O)CCC1 (stereo not given) | -15.1 | 22355* | -3.4 | -1.2 | -0.2
Cc1[nH]c2ccccc2c1/C=N/NC(=S)NC(C)C | . | 7206 | 12.8 | -51.4 | 59.2*
CCOc1ccc(C=Nn2cc(-c3ccccc3)[nH]c2=S)cc1 | 3.4 | . | . | . | .
O=C(NC(=S)N1CCCc2ccccc21)c1ccccc1 | 42.0*! | 2744 | 7.6 | 1.5 | 2.7
CCOC(=O)C(C#N)=NNc1ccccc1C#N | 0.9 | . | . | . | .

Bioassay records as filed in PubChem.
